# Glioma ERSR ind = induces the endoplasmic reticulum stress response in human glioma cells; Potency, µM, inactives show top-dose activation, actives largely listed as activators; 420,000 compounds, 0.02% hits; U87-MG GRP78 promoter luciferase reporter, 16 h; further: series mostly up to about 76 µM; % of control where 0% means no effect; nearly all actives have a fitted effect of over 35% in size
#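 Stably transfected U87-MG glioma cells carrying a GRP78-based luciferase sensor; 16 h compound incubation. Luminescence end-point read 10 min after Bright-Glo addition at room temperature.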
# 12-LOX inh = inhibitors of human 12S-lipoxygenase ALOX12; 580,000 compounds, 1.1% hits; purified 12hLO, xylenol orange hydroperoxide absorbance; AID 1671190; P18054; Potency, µM (doses to about 108 µM), inactives show top-dose activity change, negative = inhibition, usual class: inhibitors; further: on the % scale 0 is the no-effect control and ±100 the full control effect
#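 Hydroperoxide product was detected by ferrous iron/xylenol orange as the 573 to 405 nm absorbance ratio. Arachidonic acid at 40 uM (final) was turned over for 30 min at room temperature by 150 nM human 12hLO, pH 7.0 Hepes buffer, after 15 min compound preincubation.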
# mIDH1 inhibitor = human IDH1 R132H inhibition. O75874. Potency, µM (titrated, usually from 76.6 µM), inactives show top-dose activity change, negative = inhibition, actives largely listed as inhibitors. 390,000 compounds, 0.093% hits. IDH1-R132H enzyme, NADPH consumption, diaphorase/resazurin fluorescence; further: on the % scale 0 is the no-effect control and ±100 the full control effect; nearly all actives have a fitted effect of over 65% in size
# Target sequence (O75874 whole entry R132H, stated change not applied): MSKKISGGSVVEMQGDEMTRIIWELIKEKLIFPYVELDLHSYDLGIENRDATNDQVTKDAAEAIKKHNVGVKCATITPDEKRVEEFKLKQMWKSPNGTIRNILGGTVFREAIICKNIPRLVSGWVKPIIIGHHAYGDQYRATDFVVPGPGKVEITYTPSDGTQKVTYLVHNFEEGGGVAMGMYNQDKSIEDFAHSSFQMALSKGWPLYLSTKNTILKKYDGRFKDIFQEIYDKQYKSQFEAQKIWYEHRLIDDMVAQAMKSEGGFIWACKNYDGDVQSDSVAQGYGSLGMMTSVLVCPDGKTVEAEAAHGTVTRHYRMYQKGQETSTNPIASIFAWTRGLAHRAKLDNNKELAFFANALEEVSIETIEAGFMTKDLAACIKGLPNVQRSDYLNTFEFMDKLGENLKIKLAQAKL
#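 IDH1-R132H (0.5 ug/mL dispensed) in pH 7.5 Tris buffer was preincubated 30 min with compound, then given a substrate mix of 0.016 mM NADPH and 2 mM alpha-KG for 80 min at room temperature; remaining NADPH was read by diaphorase/resazurin fluorescence.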
# Anesthetic bind = candidate novel general anesthetic via apoferritin binding; P02791; apoferritin/1-aminoanthracene competitive binding, fluorescence; Potency, µM (series often up to 77.5 µM), inactives show at the highest dose activity change, negative = displacement, hits mostly inhibitors; 350,000 compounds, 0.074% hits; further: on the % scale 0 is the no-effect control and ±100 the full control effect; nearly all actives have a fitted effect of over 20% in size
# Target sequence (P02791 2-175 limits assumed): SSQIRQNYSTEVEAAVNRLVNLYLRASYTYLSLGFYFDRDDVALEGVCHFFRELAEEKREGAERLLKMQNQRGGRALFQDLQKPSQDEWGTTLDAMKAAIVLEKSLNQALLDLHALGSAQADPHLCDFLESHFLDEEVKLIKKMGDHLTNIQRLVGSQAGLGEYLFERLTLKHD
#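 10 uM apoferritin + 50% sat. 1-AMA, PBS; cpd 10 min RT; Ex380/Em535 endpoint; normalized to free probe vs complex; 4-param Hill fit; propofol titration as pos. ctrl.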
# TrxR1 inh = rat TrxR1 inhibition; recombinant rTrxR1, NADPH fluorescence consumption, selenite substrate; O89049; 390,000 compounds, 1% hits; Potency, µM (titrated, usually from 114 µM), for the others: top-dose activity change, negative = inhibition, most hits filed as inhibitors; further: on the % scale 0 is the no-effect control and ±100 the full control effect; nearly all actives have a fitted effect of over 65% in size
#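 Rat TrxR1 (90 nM in the dispensed reagent) was pre-reduced with 400 uM NADPH for 5 min at room temperature, then incubated with compound for 15 min. After 400 uM selenite was added, NADPH fluorescence (Ex 340/Em 450 nm) was followed for 8 min.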
# TrxR1 substrate = substrates of rat thioredoxin reductase 1 | 390,000 compounds, 0.01% hits | purified TrxR1 substrate turnover, NADPH consumption readout | Potency, µM (titrated, usually from 114 µM), for inactives: at the top dose activity change, negative = substrate turnover; further: on the % scale 0 is the no-effect control and ±100 the full control effect; nearly all actives have a fitted effect of over 50% in size
#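 Rat TrxR1, dispensed at 90 nM, was prereduced with 400 uM NADPH (final) for 5 min at ~22 deg C, then incubated with compound 15 min before 400 uM selenite. A first-read NADPH fluorescence drop versus no-compound background flagged substrates.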
# * hit, by the source's call; ? = inconclusive; · = no result given; [ ] = another dose, or the depositor's remark. Shown are actives, neighbours in structure and some others; about 1.7% of the full set was active somewhere. The call rests on the fitted dose curve; in most records, active means well fitted curve in the direction sought with a large enough effect; inconclusive means small, poorly fitted or top-dose-only effect, or another doubt; inactive means no such curve, though single readings can be large; an effect the other way counts as inactive or inconclusive. Potency means the concentration at half of the fitted maximal effect.
SMILES,Glioma ERSR ind,12-LOX inh,mIDH1 inhibitor,Anesthetic bind,TrxR1 inh,TrxR1 substrate
Cc1ccc2cc(CN(C(=O)c3ccco3)c3cccc(C)c3C)c(=O)[nH]c2c1,-3%,-11%,-20%,-13%,18µM*,6%
Cc1ccc(-c2nnc(C3CN(C(=O)CCC4CCCC4)CC34CCOCC4)o2)cc1 (centres undefined),·,0%,·,·,·,·
COC(=O)CCC(=O)OC1(C)C(=O)C2=CN(c3ccc(OC)cc3)C(c3ccc(OC)cc3)=CC2=C(Br)C1=O (centres undefined),-2%,·,10%,·,7%[57.1 µM],0%[57.1 µM]
O=C(N/N=C/c1ccc(-c2ccccc2[N+](=O)[O-])o1)c1cccnc1,3%,-8%,16%,0%,50µM*,-14%
O=c1c(Cc2ccccc2)c(O)nc2n1CCS2,-7%,0%,9%,-7%,-7%,-8%
CC(C)c1ccc(NC(=O)c2ccc(N(C)C)cc2)cc1,·,45µM*,·,·,·,·
COc1ccc(C(=O)Nc2cc(C(=O)c3ccccc3)c(C)oc2=O)cc1,-11%,?,1%,?,11µM*,-3%
Cc1cccc(OCc2n[nH]c(=S)n2-c2ccccc2)c1,0%,35µM*,-1%,-6%,-14%,7%
CCc1ccc(C(=O)NNc2ccc(C)c(Cl)c2)cc1,5%,16µM*,-1%,-15%,7%[57.1 µM],-2%[57.1 µM]
COCCOC1CCOC2(CCN(S(=O)(=O)Cc3ccccc3)CC2)C1 (centres undefined),·,44%,·,·,·,·
O=C(N/N=C/c1ccc([N+](=O)[O-])o1)c1cn(-c2ccccc2)nc1-c1ccc(Cl)cc1,-4%,-9%,9%,-7%,-1%,-7%
COc1ccccc1Nc1nc(N)nc(CN2CCCCCC2)n1,-6%,-14%,-5%,-5%,14µM*,7%[57.1 µM]
O=C(CCS(=O)(=O)c1cc2c3c(c1)CCN3C(=O)CC2)Nc1ccc(F)c(Cl)c1,·,14µM*,·,·,·,·
CCN1CCOC(=O)C1CC(=O)Nc1cc(Cl)ccc1OC (centres undefined),-4%,-6%,-8%,-2%,11µM*,7%
O=C(Cc1cccs1)Nc1ccc(-c2nnc3n2CCCC3)cc1,·,52%,·,·,·,·
CCCOc1ccc(N2C(=O)CC(N(O)c3ccccc3)C2=O)cc1 (centres undefined),-7%,7%,-4%,-13%,7.9µM*,-3%
COc1ccc(OC)c(CN2CCCn3nc(C)c(-c4cccnc4N4CCOCC4)c32)c1,·,24%,·,·,·,·
Cc1ccc(C)c(OCCn2cc(C(=O)O)c3ccccc32)c1,-5%,13%,33µM*,-6%,-19%[57.1 µM],-11%[57.1 µM]
CC(=O)N1N=C(c2c(-c3ccccc3)c3cc(Br)ccc3[nH]c2=O)CC1c1ccco1 (centres undefined),-6%,?,-1%,1%,50µM*,5%
O=C(NCCC(c1ccccc1)c1ccccc1)NNc1ccccn1,·,22µM*,·,·,·,·
CCc1ccc(C(C)NC(=S)NC2CCCCC2)cc1 (centres undefined),-6%,·,5%,-15%,15%,-1%
COc1cccc(C2C(C(=O)c3ccc(C)o3)=C(O)C(=O)N2c2cc(C)on2)c1 (centres undefined),-7%,50µM*,-22%,-20%,?,-17%
Cc1ccc(-c2ccc(/C=C/C(=O)c3ccccc3)o2)cc1,1%,3.5µM*,4%,-6%,?,4%
COc1ccc(-n2c(SCC(=O)Nc3ccc(Br)cc3)nc(O)cc2=O)cc1,-2%,2.2µM*,-1%,-3%,-12%[57.1 µM],0%[57.1 µM]
CCOC(=O)c1oc2ccccc2c1COC(=O)Cn1cc(C(F)(F)F)ccc1=O,·,-46%,·,·,·,·
SMILES,Glioma ERSR ind,12-LOX inh,mIDH1 inhibitor,Anesthetic bind,TrxR1 inh,TrxR1 substrate
c1ccc(C[n+]2cccc3c4ccccc4ccc32)cc1,-7%,21%,12%,216%,24%[57.1 µM],101%[57.1 µM]
O=C(NCC1CC1)c1cccc(OC2CN(Cc3ccc(F)cc3Cl)C2)c1,·,33%,·,·,·,·
FC(F)(F)c1ccc2nc([C@H]3CCN(Cc4ccc(Cl)cc4)C3)[nH]c2c1,·,32µM*,·,·,·,·
Cn1c(=O)[nH]c(=O)c2c1nc(N/N=C/C(Br)=C/c1ccccc1)n2CCO,3%,116%,12%,4%,3.5µM*,-5%
CC(O)CNS(=O)(=O)c1ccc(C(=O)O)cc1 (centres undefined),·,-26%,·,·,·,·
CC(=O)C1=C(O)C2(C)c3c(O)c(C)c(O)c(C(C)=O)c3OC2CC1=O (centres undefined),-5%,32µM*,-12%,·,·,·
CCCn1c(C2NC(=O)NC(C)=C2C(=O)OCc2ccccc2)nc2ccccc21 (centres undefined),·,-29%,·,·,·,·
O=C1N=C(N2CCOCC2)S/C1=C/c1ccc(-c2ccc(F)cc2)o1,0%,-7%,7%,-12%,-3%,-2%
CCCCN1CCN(C(=O)C2CCC(=O)N(Cc3cccc(F)c3)C2)CC1=O (centres undefined),·,32%,·,·,·,·
CCOC(=O)COn1c(=O)c(-c2ccco2)[n+]([O-])c2ccccc21,-2%,-6%[57.4 µM],-6%,-3%,8.9µM*,8%
CC1=NN(c2ccc(N)cc2)C(=O)C1,-1%,0%,2%,-22%,28µM*,-10%
O=C(CC(Nc1ccc(F)cc1)C(=O)OCC(=O)c1cccs1)c1ccccc1 (centres undefined),3%,2%,2%,3%,25µM*,-1%
COc1cc(OC)cc(C(=O)N2CCC3(CC2)NC(=O)N(c2cccc(F)c2)N3)c1,·,2.8µM*,·,·,·,·
O=C1C2C3C=CC(C4CC34)C2C(=O)N1/N=C/c1ccc(-c2ccc([N+](=O)[O-])cc2)o1 (centres undefined),1%,-24%,9%,-7%,8%[57.1 µM],9%[57.1 µM]
COCc1nnc(NC(=O)C2CC(=O)N(c3n[nH]c4ccccc34)C2)s1 (centres undefined),·,16%,·,·,·,·
COC1CCN(C(=O)c2ccnc(-c3nnc4ccc(N5CCOCC5)nn34)c2)CC1,·,100µM*,·,·,·,·
CCn1c(SCC(=O)N/N=C/C=C/c2ccco2)nnc1-c1ccc(OC)cc1,-2%,?,0%,-14%,11%,1%
CC(C)Oc1cccc(C(=O)Nc2ccc3oc(-c4ccccc4)nc3c2)c1,-2%,?,-7%,-10%,12%[57.1 µM],-4%[57.1 µM]
O=C(NCc1ccccc1)c1ccccc1OC1CN(C2CCC2)C1,·,-4%,·,·,·,·
CC(=C\c1ccccc1)/C=C1/SC(=O)N(CCCC(=O)Nc2ccc(C(=O)O)cc2)C1=O,-5%,-4%,0%,-18%,-7%[57.1 µM],-8%[57.1 µM]
O=C(C1=C(O)C(=O)N(CCN2CCOCC2)C1c1ccccn1)c1cccs1 (centres undefined),-6%,0%,7%,-4%,22µM*,1%
